Laboratory results taken from the supplement of paper PMC6555819.

Legend:
Test in all cases: PBM binding z-score (relative to random genomic background probes); higher = stronger binding; sequences stand for … in GC…GCGATTGACAGCGTAGAATGAAGG
[1] = test system: RARb homodimer (NR concentration 270 nM)
Method in brief: (§1)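 Ligand-free nuclear receptor dimers were bound for 1 h to custom Agilent 4×180K protein-binding microarrays. Detection used antibodies against each partner (one per run). Binding z-scores rest on regression-normalized fluorescence, with random background probes as the reference.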

[2] = test system: RARg:RXRa (NR concentration 270 nM, RXRa partner concentration 90 nM)
Method in brief: as §1

[3] = test system: RARg homodimer (NR concentration 270 nM)
Method in brief: as §1

[4] = test system: RXRa DBDmut IVT, anti-RXR (DBD mutation: RXRa K156A/R161A, NR concentration 90 nM)
Method in brief: as §1

[5] = test system: RXRa homodimer (NR concentration 180 nM)
Method in brief: as §1

[6] = test system: THRa:RXRa (NR concentration 90 nM, RXRa partner concentration 90 nM)
Method in brief: as §1

[7] = test system: THRa homodimer (NR concentration 90 nM)
Method in brief: as §1

[8] = test system: VDR homodimer (NR concentration 270 nM)
Method in brief: as §1

CGTCAAAGTTCAAGGTAACGTAACAGAAAGCAGC
PBM binding z-score [1]: 3.92
PBM binding z-score [2]: 5.25
PBM binding z-score [3]: 5.88
PBM binding z-score [4]: 4.03
PBM binding z-score [5]: 4.58
PBM binding z-score [6]: 3
PBM binding z-score [7]: 1.32
PBM binding z-score [8]: 3.12

GCTGCTAGGTCAACTGATGGTCAGCGAAAGCTCG
PBM binding z-score [1]: 3.66
PBM binding z-score [2]: 5.35
PBM binding z-score [3]: 5.22
PBM binding z-score [4]: 1.57
PBM binding z-score [5]: 3.2
PBM binding z-score [6]: 2.98
PBM binding z-score [7]: 0.857
PBM binding z-score [8]: 0.0996

ATCGCAAGGTCGAAGGTGAGTATACCCACCCGAA
PBM binding z-score [1]: 1.17
PBM binding z-score [2]: 2.67
PBM binding z-score [3]: 2.23
PBM binding z-score [4]: 0.978
PBM binding z-score [5]: 2.93
PBM binding z-score [6]: 2.12
PBM binding z-score [7]: -0.0109
PBM binding z-score [8]: 0.489

CCTGGGAGGACAGAAGGTCAGAGCTGTCCGCTTT
PBM binding z-score [1]: 3.38
PBM binding z-score [2]: 3.49
PBM binding z-score [3]: 3.63
PBM binding z-score [4]: -0.277
PBM binding z-score [5]: 1.92
PBM binding z-score [6]: 2.69
PBM binding z-score [7]: 0.124
PBM binding z-score [8]: 0.289

TCATGTAGGTAAATGCTAGGTGAAAGTCCGATCT
PBM binding z-score [1]: 0.541
PBM binding z-score [2]: 0.226
PBM binding z-score [3]: 0.15
PBM binding z-score [4]: 1.26
PBM binding z-score [5]: 0.398
PBM binding z-score [6]: 1.28
PBM binding z-score [7]: 0.741
PBM binding z-score [8]: 0.319

GCGACTGGGGCAAAGCACGTTACCATAAGGTTGG
PBM binding z-score [1]: 0.0132
PBM binding z-score [2]: 0.0263
PBM binding z-score [3]: 0.422
PBM binding z-score [4]: -0.0988
PBM binding z-score [5]: 0.0282
PBM binding z-score [6]: -0.139
PBM binding z-score [7]: -0.582
PBM binding z-score [8]: -0.524

CCTCGGAGGACAGAAGGTAAGAGCTGTCCGCTTT
PBM binding z-score [1]: -0.457
PBM binding z-score [2]: -0.117
PBM binding z-score [3]: 0.0766
PBM binding z-score [4]: -0.382
PBM binding z-score [5]: -0.845
PBM binding z-score [6]: -0.0375
PBM binding z-score [7]: -0.566
PBM binding z-score [8]: -0.677

CCTGCTAGGTCAATGGTGAGCTAAAGCAGCTCGC
PBM binding z-score [1]: 1.97
PBM binding z-score [2]: 3.3
PBM binding z-score [3]: 4.12
PBM binding z-score [4]: 1.62
PBM binding z-score [5]: 1.56
PBM binding z-score [6]: 1.77
PBM binding z-score [7]: 0.113
PBM binding z-score [8]: -0.465

AGAGACAGGTGAGTGAAGGTAACTCAGCTGGACG
PBM binding z-score [1]: 0.498
PBM binding z-score [2]: 0.327
PBM binding z-score [3]: 0.547
PBM binding z-score [4]: -0.787
PBM binding z-score [5]: 0.592
PBM binding z-score [6]: 1.75
PBM binding z-score [7]: 0.04
PBM binding z-score [8]: -0.14

CCGACTGGGGTAAGGTTACCATAACGCACAGCCA
PBM binding z-score [1]: 1.12
PBM binding z-score [2]: 0.907
PBM binding z-score [3]: 0.859
PBM binding z-score [4]: -0.0386
PBM binding z-score [5]: 1.55
PBM binding z-score [6]: 2.36
PBM binding z-score [7]: 1.47
PBM binding z-score [8]: 0.414

GCGACTGGGGTATCAGCAGGTTACCATAACTTAA
PBM binding z-score [1]: 0.852
PBM binding z-score [2]: 0.223
PBM binding z-score [3]: -0.199
PBM binding z-score [4]: -0.351
PBM binding z-score [5]: 0.229
PBM binding z-score [6]: 1.82
PBM binding z-score [7]: -0.0503
PBM binding z-score [8]: -0.333

GCTGCTAGGTCAACTGATGGTCAGTTAAAGCTCG
PBM binding z-score [1]: 3.55
PBM binding z-score [2]: 5.17
PBM binding z-score [3]: 5.45
PBM binding z-score [4]: 1.51
PBM binding z-score [5]: 2.85
PBM binding z-score [6]: 3.15
PBM binding z-score [7]: 1.05
PBM binding z-score [8]: -0.147

CCTCGGAGGACAACAGGAGGTCAGAGATGCCAGA
PBM binding z-score [1]: 3.66
PBM binding z-score [2]: 3.42
PBM binding z-score [3]: 3.31
PBM binding z-score [4]: 0.124
PBM binding z-score [5]: 1.95
PBM binding z-score [6]: 2.83
PBM binding z-score [7]: 1.02
PBM binding z-score [8]: 1.41

CGAACTAGGTCATCCAGGACATTGAATACATTGA
PBM binding z-score [1]: 3.11
PBM binding z-score [2]: 3.95
PBM binding z-score [3]: 4.63
PBM binding z-score [4]: 2.66
PBM binding z-score [5]: 2.95
PBM binding z-score [6]: 3.87
PBM binding z-score [7]: 2.27
PBM binding z-score [8]: 3.47

CCGACTGGGGCATAATGTTACCATAAGCCAGCCC
PBM binding z-score [1]: -0.153
PBM binding z-score [2]: 0.0195
PBM binding z-score [3]: 0.3
PBM binding z-score [4]: -0.127
PBM binding z-score [5]: 0.021
PBM binding z-score [6]: -0.493
PBM binding z-score [7]: -0.413
PBM binding z-score [8]: -0.295

ACTATTAGTTGTGACGAGGGCAACCGATAGGTTG
PBM binding z-score [1]: 1.21
PBM binding z-score [2]: 0.579
PBM binding z-score [3]: 0.719
PBM binding z-score [4]: 0.601
PBM binding z-score [5]: 0.491
PBM binding z-score [6]: 1.32
PBM binding z-score [7]: 0.209
PBM binding z-score [8]: 0.862

TCTGCAAGGTCAACGATGGTCAGCTAATCTGCTA
PBM binding z-score [1]: 4.58
PBM binding z-score [2]: 6.12
PBM binding z-score [3]: 6.75
PBM binding z-score [4]: 2.83
PBM binding z-score [5]: 5.75
PBM binding z-score [6]: 4.24
PBM binding z-score [7]: 2.36
PBM binding z-score [8]: 1.62

CCTAGCAGGCCAATCTGGGTCACTCAAGGCTTGA
PBM binding z-score [1]: 2.33
PBM binding z-score [2]: 1.22
PBM binding z-score [3]: 1.57
PBM binding z-score [4]: 0.0731
PBM binding z-score [5]: 0.984
PBM binding z-score [6]: 3.9
PBM binding z-score [7]: 0.369
PBM binding z-score [8]: 0.000728

CGGCCAAGGTCAGCAGGTCAGTGAAAGCGACGTG
PBM binding z-score [1]: 5.01
PBM binding z-score [2]: 6.21
PBM binding z-score [3]: 6.95
PBM binding z-score [4]: 2.22
PBM binding z-score [5]: 5.05
PBM binding z-score [6]: 3.85
PBM binding z-score [7]: 1.94
PBM binding z-score [8]: 1.09

CCTTACGGGTCACTGACAGGTTATAGCCTTTGGA
PBM binding z-score [1]: 3.15
PBM binding z-score [2]: 5.69
PBM binding z-score [3]: 4.21
PBM binding z-score [4]: 2
PBM binding z-score [5]: 4.83
PBM binding z-score [6]: 2.9
PBM binding z-score [7]: 0.294
PBM binding z-score [8]: 1.14

ACAGACAGGTGAGTGAAGGTAACTCTGCTGGACG
PBM binding z-score [1]: 0.091
PBM binding z-score [2]: 0.24
PBM binding z-score [3]: 0.455
PBM binding z-score [4]: -0.298
PBM binding z-score [5]: 0.622
PBM binding z-score [6]: 1.52
PBM binding z-score [7]: -0.492
PBM binding z-score [8]: -0.195

CCTGCTAGGGCAATGGTCAGCTAAAGCAGCTCGC
PBM binding z-score [1]: 0.431
PBM binding z-score [2]: 0.176
PBM binding z-score [3]: 0.604
PBM binding z-score [4]: -0.414
PBM binding z-score [5]: -0.159
PBM binding z-score [6]: -0.164
PBM binding z-score [7]: -0.86
PBM binding z-score [8]: -0.814

CCTTACTGGTCAAGGTTATAGCACGGGTGGTACG
PBM binding z-score [1]: 1.78
PBM binding z-score [2]: 1.43
PBM binding z-score [3]: 1.55
PBM binding z-score [4]: -0.171
PBM binding z-score [5]: 1.37
PBM binding z-score [6]: 1.52
PBM binding z-score [7]: 1.09
PBM binding z-score [8]: 0.749

CAAACTAGGTCACCGGAAGGACAAAGTCCGCATG
PBM binding z-score [1]: 4.21
PBM binding z-score [2]: 6.38
PBM binding z-score [3]: 6.15
PBM binding z-score [4]: 1.54
PBM binding z-score [5]: 3.82
PBM binding z-score [6]: 3.81
PBM binding z-score [7]: 2.12
PBM binding z-score [8]: 1.38

CGAACTAGGTCCTCCAGGACAGTGAATACATTGA
PBM binding z-score [1]: -0.151
PBM binding z-score [2]: 0.0122
PBM binding z-score [3]: 0.149
PBM binding z-score [4]: 0.211
PBM binding z-score [5]: 0.00298
PBM binding z-score [6]: 1.41
PBM binding z-score [7]: 0.816
PBM binding z-score [8]: -0.221

ATCCCTAGGTAAAGATAGTTCAGTGAATGCAAAT
PBM binding z-score [1]: 1.19
PBM binding z-score [2]: 0.428
PBM binding z-score [3]: 0.526
PBM binding z-score [4]: 0.103
PBM binding z-score [5]: 0.295
PBM binding z-score [6]: 0.844
PBM binding z-score [7]: 0.169
PBM binding z-score [8]: 0.524

CAGAGTAGGTTATGGGGCATTCAGGCAACGGTGA
PBM binding z-score [1]: 1.24
PBM binding z-score [2]: 0.814
PBM binding z-score [3]: 0.945
PBM binding z-score [4]: -0.321
PBM binding z-score [5]: 0.947
PBM binding z-score [6]: 0.691
PBM binding z-score [7]: 0.428
PBM binding z-score [8]: 0.315

TCAAACAGGTGAAGGTAACTCAGGTACGCAGTCG
PBM binding z-score [1]: 0.716
PBM binding z-score [2]: 0.691
PBM binding z-score [3]: 0.597
PBM binding z-score [4]: 1.43
PBM binding z-score [5]: 1.13
PBM binding z-score [6]: 1.44
PBM binding z-score [7]: 0.12
PBM binding z-score [8]: 0.467
